# Tests used:
# Assay in all cases: DAPPL (digital affinity profiling via proximity ligation, sequencing); 10 mM Tris-HCl pH 7.5, 50 mM NaCl, 1 mM DTT, 4% glycerol, room temperature, 30 min; GST-TFs on glutathione beads, 16-mer random dsDNA library, 0.1% formaldehyde crosslink after washing; high values mean tight binding
# [1] = biological target: T1, FLI1 (Homo sapiens, UniProt Q01543 1-452); conditions: protein: recombinant; tags: N-terminal GST; dsDNA, one strand shown
# T1 sequence: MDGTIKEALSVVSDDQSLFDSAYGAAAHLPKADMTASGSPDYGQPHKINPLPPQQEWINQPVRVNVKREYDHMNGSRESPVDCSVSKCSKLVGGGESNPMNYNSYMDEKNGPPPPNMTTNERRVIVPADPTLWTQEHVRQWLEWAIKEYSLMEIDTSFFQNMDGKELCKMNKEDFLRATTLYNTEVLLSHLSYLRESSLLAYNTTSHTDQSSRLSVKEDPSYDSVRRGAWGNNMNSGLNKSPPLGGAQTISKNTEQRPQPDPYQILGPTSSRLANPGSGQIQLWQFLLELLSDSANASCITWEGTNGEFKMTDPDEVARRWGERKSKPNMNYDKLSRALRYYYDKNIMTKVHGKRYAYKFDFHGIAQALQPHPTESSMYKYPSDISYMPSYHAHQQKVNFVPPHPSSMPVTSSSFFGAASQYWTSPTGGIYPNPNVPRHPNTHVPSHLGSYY
# Procedure, shortened: (§1)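 GST fusions of human transcription factors were expressed in yeast and captured with glutathione beads. Once given DNA barcodes and pooled alongside a tag-only sample, they were incubated for 30 min at room temperature with 200 nmole of a random double-stranded 16-mer DNA library in Tris/NaCl/DTT/glycerol buffer, then washed, crosslinked (0.1% formaldehyde), proximity-ligated, PCR-amplified and sequenced on an Illumina NextSeq500. The binding signal of each hexamer is its read frequency for a factor divided by its frequency for the tag-only sample.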
# [2] = biological target: T2, ELK1 (Homo sapiens, UniProt P19419 1-428); conditions: protein: recombinant; tags: N-terminal GST; dsDNA, one strand shown
# T2 sequence: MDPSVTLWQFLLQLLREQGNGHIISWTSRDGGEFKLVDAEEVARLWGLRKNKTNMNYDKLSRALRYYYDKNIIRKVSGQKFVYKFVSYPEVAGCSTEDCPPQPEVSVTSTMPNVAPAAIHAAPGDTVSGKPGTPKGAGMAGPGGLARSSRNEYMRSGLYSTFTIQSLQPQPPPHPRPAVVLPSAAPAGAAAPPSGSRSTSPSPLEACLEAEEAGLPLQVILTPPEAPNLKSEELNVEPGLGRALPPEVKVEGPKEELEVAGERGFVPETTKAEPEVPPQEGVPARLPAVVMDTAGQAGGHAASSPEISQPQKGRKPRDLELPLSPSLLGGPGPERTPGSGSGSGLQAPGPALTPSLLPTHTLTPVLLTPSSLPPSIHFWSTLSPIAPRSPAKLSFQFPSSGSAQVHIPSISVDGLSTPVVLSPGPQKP
# Procedure, shortened: as §1
# [3] = biological target: T3, GABPA (Homo sapiens, UniProt Q06546 1-454); conditions: protein: recombinant; tags: N-terminal GST; dsDNA, one strand shown
# T3 sequence: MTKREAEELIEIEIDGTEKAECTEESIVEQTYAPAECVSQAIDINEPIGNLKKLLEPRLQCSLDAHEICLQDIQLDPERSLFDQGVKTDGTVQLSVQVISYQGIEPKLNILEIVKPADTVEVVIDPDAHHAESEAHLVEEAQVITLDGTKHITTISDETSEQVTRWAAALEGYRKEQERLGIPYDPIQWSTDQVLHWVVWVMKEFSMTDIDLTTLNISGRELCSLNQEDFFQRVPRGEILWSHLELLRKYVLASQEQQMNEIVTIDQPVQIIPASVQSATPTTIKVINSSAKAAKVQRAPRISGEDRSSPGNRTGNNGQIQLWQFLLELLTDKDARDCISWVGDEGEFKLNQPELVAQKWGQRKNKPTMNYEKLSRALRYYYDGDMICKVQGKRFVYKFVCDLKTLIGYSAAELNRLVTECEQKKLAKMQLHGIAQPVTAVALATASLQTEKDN
# Procedure, shortened: as §1
# [4] = biological target: T4, ERG (Homo sapiens, UniProt P11308 1-479); conditions: protein: recombinant; tags: N-terminal GST; dsDNA, one strand shown
# T4 sequence: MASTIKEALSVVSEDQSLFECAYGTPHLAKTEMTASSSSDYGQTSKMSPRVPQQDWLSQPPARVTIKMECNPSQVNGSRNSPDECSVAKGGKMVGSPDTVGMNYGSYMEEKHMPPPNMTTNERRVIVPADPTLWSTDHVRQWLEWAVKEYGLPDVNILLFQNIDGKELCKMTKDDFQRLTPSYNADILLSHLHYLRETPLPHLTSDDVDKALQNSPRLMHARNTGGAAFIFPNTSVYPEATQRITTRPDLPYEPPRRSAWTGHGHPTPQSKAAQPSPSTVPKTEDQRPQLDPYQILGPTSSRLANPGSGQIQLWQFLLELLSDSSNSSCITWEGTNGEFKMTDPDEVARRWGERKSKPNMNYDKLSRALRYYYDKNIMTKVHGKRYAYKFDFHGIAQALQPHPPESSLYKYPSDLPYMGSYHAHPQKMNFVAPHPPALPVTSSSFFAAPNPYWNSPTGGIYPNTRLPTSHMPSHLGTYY
# Procedure, shortened: as §1
# [5] = biological target: ELF1 (Homo sapiens, UniProt P32519 1-619); conditions: protein: recombinant; tags: N-terminal GST; dsDNA, one strand shown
# Chain of ELF1 (P32519 whole entry): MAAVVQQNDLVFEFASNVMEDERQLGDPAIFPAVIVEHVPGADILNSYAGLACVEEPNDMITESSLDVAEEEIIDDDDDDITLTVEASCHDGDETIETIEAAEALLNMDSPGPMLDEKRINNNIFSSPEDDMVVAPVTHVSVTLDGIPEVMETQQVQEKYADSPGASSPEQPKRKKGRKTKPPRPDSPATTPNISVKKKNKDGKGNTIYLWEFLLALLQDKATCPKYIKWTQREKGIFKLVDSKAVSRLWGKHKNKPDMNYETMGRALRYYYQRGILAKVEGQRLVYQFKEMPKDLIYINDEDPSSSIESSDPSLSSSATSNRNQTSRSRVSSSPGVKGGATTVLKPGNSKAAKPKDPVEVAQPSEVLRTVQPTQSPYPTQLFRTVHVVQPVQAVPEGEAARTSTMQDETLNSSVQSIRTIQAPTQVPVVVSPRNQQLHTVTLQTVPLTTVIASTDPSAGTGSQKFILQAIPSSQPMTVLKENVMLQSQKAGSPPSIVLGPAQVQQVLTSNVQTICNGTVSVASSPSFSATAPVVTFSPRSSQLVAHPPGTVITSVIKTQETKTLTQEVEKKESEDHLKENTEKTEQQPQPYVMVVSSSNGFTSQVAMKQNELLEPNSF
# Procedure, shortened: as §1
# [6] = biological target: T5, EHF (Homo sapiens, UniProt Q9NZC4 1-300); conditions: protein: recombinant; tags: N-terminal GST; dsDNA, one strand shown
# T5 sequence: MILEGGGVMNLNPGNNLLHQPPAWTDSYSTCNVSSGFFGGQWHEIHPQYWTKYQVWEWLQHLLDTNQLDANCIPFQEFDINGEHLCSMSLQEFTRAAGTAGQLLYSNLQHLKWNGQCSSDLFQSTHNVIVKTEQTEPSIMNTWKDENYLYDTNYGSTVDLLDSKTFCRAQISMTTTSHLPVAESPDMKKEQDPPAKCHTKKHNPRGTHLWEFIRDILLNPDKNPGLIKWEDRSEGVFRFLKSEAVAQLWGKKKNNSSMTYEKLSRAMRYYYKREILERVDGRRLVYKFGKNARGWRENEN
# Procedure, shortened: as §1
# [7] = biological target: SPI1 (Homo sapiens, UniProt P17947 1-270); conditions: protein: recombinant; tags: N-terminal GST; dsDNA, one strand shown
# Procedure, shortened: as §1
# [8] = biological target: SPIB (Homo sapiens, UniProt Q01892 1-262); conditions: protein: recombinant; tags: N-terminal GST; dsDNA, one strand shown
# Chain of SPIB (Q01892 whole entry): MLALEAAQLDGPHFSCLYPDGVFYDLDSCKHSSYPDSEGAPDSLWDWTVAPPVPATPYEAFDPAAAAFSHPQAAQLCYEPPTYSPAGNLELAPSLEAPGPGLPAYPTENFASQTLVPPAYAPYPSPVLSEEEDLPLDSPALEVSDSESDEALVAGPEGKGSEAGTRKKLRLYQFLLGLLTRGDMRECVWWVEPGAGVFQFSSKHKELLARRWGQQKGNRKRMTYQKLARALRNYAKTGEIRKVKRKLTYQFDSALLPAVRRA
# Procedure, shortened: as §1
# [9] = biological target: T6, ELK3 (Homo sapiens, UniProt P41970 1-407); conditions: protein: recombinant; tags: N-terminal GST; dsDNA, one strand shown
# T6 sequence: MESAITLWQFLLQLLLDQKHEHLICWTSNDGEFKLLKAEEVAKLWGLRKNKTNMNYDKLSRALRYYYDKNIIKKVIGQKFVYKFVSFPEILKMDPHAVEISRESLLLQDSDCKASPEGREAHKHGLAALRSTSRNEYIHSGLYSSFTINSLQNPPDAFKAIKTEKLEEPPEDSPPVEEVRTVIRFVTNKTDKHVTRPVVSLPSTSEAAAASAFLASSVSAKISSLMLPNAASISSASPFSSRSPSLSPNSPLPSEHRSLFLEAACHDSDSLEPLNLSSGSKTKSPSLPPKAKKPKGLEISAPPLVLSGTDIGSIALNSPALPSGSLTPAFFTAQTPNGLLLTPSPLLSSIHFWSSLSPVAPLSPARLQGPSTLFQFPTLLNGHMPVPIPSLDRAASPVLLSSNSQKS
# Procedure, shortened: as §1
# [10] = biological target: T7, FEV (Homo sapiens, UniProt Q99581 1-238); conditions: protein: recombinant; tags: N-terminal GST; dsDNA, one strand shown
# T7 sequence: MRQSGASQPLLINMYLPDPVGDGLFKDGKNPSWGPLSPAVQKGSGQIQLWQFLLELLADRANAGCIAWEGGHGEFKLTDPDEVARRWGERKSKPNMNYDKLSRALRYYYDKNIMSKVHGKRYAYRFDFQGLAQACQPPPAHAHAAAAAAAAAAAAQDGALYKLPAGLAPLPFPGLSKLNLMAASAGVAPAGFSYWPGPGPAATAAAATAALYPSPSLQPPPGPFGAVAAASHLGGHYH
# Procedure, shortened: as §1
# [11] = biological target: ETV5 (Homo sapiens, UniProt P41161 1-510); conditions: protein: recombinant; tags: N-terminal GST; dsDNA, one strand shown
# Chain of ETV5 (P41161 whole entry): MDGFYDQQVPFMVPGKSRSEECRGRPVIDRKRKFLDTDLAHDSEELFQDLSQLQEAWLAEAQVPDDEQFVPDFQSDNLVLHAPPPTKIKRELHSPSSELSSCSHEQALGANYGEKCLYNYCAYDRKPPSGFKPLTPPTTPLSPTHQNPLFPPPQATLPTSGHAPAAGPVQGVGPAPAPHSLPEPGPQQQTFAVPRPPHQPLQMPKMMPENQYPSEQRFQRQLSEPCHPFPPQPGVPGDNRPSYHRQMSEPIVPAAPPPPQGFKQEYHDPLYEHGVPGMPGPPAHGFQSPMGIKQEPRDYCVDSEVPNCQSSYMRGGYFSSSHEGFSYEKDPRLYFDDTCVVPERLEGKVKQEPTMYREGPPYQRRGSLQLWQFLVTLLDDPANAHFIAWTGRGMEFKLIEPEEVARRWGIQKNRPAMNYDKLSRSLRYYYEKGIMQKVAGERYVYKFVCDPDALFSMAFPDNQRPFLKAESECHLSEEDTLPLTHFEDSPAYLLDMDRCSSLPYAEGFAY
# Procedure, shortened: as §1
# [12] = biological target: HSF1 (Homo sapiens, UniProt Q00613 1-529); conditions: protein: recombinant; tags: N-terminal GST; chain copies: 3; dsDNA, one strand shown
# Chain of HSF1 (Q00613 whole entry): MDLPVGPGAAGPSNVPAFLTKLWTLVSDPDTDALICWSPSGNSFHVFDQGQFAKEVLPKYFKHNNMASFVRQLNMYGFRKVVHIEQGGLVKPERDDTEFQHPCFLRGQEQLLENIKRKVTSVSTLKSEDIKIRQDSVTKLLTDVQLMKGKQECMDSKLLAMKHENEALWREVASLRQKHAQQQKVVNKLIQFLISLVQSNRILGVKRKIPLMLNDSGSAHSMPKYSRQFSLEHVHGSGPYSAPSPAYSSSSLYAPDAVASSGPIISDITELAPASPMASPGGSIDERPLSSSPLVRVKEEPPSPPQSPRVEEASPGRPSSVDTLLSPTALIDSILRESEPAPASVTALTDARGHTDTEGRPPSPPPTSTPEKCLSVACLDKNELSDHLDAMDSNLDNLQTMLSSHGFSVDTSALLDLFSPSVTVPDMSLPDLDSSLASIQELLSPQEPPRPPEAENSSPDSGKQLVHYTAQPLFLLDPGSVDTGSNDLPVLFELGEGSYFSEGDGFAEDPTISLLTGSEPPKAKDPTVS
# Procedure, shortened: as §1
# [13] = biological target: T8, SPIC (Homo sapiens, UniProt Q8N5J4 1-248); conditions: protein: recombinant; tags: N-terminal GST; dsDNA, one strand shown
# T8 sequence: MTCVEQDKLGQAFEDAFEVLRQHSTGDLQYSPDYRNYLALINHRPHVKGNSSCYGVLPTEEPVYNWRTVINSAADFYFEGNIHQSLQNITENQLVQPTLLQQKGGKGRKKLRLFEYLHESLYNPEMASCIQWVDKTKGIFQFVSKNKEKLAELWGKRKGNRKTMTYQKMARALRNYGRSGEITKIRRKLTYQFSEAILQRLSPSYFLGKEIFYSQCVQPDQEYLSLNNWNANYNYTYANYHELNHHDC
# Procedure, shortened: as §1
# [14] = biological target: ELF4 (Homo sapiens, UniProt Q99607 1-663); conditions: protein: recombinant; tags: N-terminal GST; dsDNA, one strand shown
# Chain of ELF4 (Q99607 whole entry): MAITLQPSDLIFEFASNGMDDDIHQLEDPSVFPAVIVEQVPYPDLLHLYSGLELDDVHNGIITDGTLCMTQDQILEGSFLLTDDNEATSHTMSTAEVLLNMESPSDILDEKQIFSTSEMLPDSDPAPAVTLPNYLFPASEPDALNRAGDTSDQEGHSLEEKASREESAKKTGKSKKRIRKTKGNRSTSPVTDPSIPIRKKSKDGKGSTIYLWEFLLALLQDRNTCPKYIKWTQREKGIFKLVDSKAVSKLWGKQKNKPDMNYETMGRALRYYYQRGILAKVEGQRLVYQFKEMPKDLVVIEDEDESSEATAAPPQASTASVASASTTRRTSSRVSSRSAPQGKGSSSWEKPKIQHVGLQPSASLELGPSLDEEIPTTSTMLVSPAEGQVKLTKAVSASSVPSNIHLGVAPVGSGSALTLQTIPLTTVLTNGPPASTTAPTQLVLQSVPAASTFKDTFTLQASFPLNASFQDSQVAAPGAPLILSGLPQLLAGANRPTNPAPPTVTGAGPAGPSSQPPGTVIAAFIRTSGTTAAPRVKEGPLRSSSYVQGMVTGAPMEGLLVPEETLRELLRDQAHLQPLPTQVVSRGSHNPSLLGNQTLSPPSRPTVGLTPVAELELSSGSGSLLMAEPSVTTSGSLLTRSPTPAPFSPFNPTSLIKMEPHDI
# Procedure, shortened: as §1
# [15] = biological target: T9, ELK4 (Homo sapiens, UniProt P28324-2 1-405); conditions: protein: recombinant; tags: N-terminal GST; dsDNA, one strand shown
# T9 sequence: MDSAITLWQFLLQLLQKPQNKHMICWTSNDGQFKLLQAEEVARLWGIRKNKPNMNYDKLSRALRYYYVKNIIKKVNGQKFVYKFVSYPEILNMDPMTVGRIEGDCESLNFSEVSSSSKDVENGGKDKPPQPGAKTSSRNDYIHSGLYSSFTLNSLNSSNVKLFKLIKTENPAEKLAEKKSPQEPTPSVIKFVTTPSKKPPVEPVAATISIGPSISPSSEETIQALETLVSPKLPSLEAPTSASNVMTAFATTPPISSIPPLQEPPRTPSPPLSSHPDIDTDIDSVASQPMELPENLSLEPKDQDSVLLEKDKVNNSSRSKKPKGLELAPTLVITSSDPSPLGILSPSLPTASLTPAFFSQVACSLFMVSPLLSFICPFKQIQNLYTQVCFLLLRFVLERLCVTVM
# Procedure, shortened: as §1
# [16] = biological target: T10, ETV2 (Homo sapiens, UniProt O00321 1-342); conditions: protein: recombinant; tags: N-terminal GST; dsDNA, one strand shown
# T10 sequence: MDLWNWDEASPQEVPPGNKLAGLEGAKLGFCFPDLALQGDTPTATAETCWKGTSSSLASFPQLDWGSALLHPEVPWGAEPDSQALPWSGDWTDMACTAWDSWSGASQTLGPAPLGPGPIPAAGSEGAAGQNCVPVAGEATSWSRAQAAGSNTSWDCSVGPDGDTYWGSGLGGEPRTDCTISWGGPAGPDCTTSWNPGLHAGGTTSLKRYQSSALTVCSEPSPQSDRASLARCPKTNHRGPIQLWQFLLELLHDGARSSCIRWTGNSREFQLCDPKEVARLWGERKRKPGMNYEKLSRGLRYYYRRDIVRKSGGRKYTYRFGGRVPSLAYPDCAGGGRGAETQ
# Procedure, shortened: as §1
# [17] = biological target: T11, ELF3 (Homo sapiens, UniProt P78545 1-371); conditions: protein: recombinant; tags: N-terminal GST; dsDNA, one strand shown
# T11 sequence: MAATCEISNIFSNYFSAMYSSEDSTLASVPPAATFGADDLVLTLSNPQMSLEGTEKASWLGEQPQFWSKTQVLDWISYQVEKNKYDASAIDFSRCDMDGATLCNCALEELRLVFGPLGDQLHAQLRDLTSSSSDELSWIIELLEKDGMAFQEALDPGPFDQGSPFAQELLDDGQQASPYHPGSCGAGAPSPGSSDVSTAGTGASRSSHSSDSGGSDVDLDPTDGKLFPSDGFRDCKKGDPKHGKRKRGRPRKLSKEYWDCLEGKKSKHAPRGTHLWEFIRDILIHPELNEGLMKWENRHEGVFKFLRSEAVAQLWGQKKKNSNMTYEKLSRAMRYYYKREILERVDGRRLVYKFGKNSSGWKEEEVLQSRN
# Procedure, shortened: as §1
# [18] = biological target: CRX (Homo sapiens, UniProt O43186 1-299); conditions: protein: recombinant; tags: N-terminal GST; dsDNA, one strand shown
# Chain of CRX (O43186 whole entry): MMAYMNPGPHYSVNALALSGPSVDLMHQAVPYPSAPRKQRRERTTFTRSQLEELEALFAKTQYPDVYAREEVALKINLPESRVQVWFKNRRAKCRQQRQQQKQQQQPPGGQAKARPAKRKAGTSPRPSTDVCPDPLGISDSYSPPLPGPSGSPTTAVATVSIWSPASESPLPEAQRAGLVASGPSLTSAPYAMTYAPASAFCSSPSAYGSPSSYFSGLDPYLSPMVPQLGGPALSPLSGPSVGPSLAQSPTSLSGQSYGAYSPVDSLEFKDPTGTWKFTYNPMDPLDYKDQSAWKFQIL
# Procedure, shortened: as §1
# [19] = biological target: ETV1 (Homo sapiens, UniProt P50549 1-477); conditions: protein: recombinant; tags: N-terminal GST; dsDNA, one strand shown
# Chain of ETV1 (P50549 whole entry): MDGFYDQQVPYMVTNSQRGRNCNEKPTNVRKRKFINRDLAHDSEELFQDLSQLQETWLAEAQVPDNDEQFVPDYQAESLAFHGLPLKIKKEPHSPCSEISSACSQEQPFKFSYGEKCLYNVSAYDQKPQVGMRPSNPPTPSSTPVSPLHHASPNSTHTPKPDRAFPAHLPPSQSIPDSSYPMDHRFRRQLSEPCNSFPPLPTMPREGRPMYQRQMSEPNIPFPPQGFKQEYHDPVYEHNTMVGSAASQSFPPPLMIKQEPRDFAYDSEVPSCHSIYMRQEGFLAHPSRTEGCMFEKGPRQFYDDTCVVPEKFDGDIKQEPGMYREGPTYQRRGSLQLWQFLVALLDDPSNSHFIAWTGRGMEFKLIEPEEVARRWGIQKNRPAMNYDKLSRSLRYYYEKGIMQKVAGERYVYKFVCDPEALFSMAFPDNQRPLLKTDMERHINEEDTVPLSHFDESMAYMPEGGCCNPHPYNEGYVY
# Procedure, shortened: as §1
sequence,measurement,setting,value
CTGTCT,binding signal,[1],"1.35 fold enrichment (6-mer frequency, TF over GST control)"
same,binding signal,[2],"1.3 fold enrichment (6-mer frequency, TF over GST control)"
same,binding signal,[3],"1.31 fold enrichment (6-mer frequency, TF over GST control)"
same,binding signal,[4],"1.46 fold enrichment (6-mer frequency, TF over GST control)"
same,binding signal,[5],"1.35 fold enrichment (6-mer frequency, TF over GST control)"
same,binding signal,[6],"1.35 fold enrichment (6-mer frequency, TF over GST control)"
same,binding signal,[7],"1.33 fold enrichment (6-mer frequency, TF over GST control)"
same,binding signal,[8],"1.3 fold enrichment (6-mer frequency, TF over GST control)"
same,binding signal,[9],"1.62 fold enrichment (6-mer frequency, TF over GST control)"
same,binding signal,[10],"1.42 fold enrichment (6-mer frequency, TF over GST control)"
same,binding signal,[11],"1.4 fold enrichment (6-mer frequency, TF over GST control)"
same,binding signal,[12],"1.22 fold enrichment (6-mer frequency, TF over GST control)"
same,binding signal,[13],"1.56 fold enrichment (6-mer frequency, TF over GST control)"
same,binding signal,[14],"1.38 fold enrichment (6-mer frequency, TF over GST control)"
same,binding signal,[15],"1.46 fold enrichment (6-mer frequency, TF over GST control)"
same,binding signal,[16],"1.26 fold enrichment (6-mer frequency, TF over GST control)"
same,binding signal,[17],"1.47 fold enrichment (6-mer frequency, TF over GST control)"
same,binding signal,[18],"1.09 fold enrichment (6-mer frequency, TF over GST control)"
same,binding signal,[19],"1.4 fold enrichment (6-mer frequency, TF over GST control)"
